From the supplement of paper PMC11732987, “Enantioselective OTUD7B fragment discovery through chemoproteomics screening and high-throughput optimisation” (Communications Chemistry, 2025)

Assays:
Assay in all cases: log2 ratio of Biotin-Ahx-Ub-VS probe labelling (fragment/DMSO); higher = less target engagement (more negative = stronger competition), active = hit call of the paper (q ≤ 0.05, log2 ratio ≤ -1)
Conditions in all cases: compound concentration: 200 uM; treatment time: 3 h
USP19 = target: T1, USP19 (UniProt O94966)
T1 sequence (whole entry): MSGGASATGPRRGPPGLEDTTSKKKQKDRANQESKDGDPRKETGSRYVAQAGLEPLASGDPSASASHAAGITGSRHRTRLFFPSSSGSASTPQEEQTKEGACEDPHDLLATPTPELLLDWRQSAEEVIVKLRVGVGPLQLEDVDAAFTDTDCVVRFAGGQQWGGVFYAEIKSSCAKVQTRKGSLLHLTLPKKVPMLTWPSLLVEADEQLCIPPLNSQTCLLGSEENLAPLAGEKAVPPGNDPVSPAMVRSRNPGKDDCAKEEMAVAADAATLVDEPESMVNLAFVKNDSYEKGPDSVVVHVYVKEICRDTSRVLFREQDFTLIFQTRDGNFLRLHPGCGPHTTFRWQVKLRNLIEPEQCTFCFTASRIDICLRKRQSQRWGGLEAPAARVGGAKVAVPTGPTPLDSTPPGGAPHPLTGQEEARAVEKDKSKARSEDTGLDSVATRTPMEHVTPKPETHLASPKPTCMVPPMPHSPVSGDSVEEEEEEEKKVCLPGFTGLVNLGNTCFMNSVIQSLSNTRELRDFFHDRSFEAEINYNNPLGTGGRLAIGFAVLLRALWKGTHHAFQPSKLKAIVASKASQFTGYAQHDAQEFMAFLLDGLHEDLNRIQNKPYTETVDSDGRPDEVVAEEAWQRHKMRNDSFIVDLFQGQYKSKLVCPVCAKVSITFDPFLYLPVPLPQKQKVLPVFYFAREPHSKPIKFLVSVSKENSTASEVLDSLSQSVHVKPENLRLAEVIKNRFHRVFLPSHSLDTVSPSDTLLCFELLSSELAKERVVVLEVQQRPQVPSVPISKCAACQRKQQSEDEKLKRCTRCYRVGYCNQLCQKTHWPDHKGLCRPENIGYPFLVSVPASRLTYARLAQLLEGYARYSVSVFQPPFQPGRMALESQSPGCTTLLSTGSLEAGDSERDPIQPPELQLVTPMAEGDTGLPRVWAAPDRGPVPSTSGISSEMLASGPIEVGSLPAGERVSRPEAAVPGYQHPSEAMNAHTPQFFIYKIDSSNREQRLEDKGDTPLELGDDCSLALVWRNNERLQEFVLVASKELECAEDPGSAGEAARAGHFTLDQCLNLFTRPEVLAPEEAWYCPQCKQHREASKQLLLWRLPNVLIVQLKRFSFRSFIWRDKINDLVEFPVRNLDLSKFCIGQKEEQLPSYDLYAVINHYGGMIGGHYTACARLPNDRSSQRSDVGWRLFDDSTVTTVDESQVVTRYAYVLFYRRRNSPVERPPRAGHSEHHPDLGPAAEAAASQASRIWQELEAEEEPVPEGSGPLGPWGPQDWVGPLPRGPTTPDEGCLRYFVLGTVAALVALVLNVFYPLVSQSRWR
How it was run: (§1)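 Labelled DUBs were enriched with NeutrAvidin, digested with LysC and trypsin, and run by diaPASEF LC-MS/MS. The labelling used Biotin-Ahx-Ub-VS at 0.5 µM final for 1 h on HEK293T lysate (495 µg per sample) previously treated in triplicate with fragment at 200 µM or vehicle for 3 h. Values are average log2 fragment/vehicle ratios by unpaired t-test on global-median-normalised Spectronaut quantities of proteins with ≥2 unique peptides.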

USP22 = target: T2, USP22 (UniProt Q9UPT9)
T2 sequence (whole entry): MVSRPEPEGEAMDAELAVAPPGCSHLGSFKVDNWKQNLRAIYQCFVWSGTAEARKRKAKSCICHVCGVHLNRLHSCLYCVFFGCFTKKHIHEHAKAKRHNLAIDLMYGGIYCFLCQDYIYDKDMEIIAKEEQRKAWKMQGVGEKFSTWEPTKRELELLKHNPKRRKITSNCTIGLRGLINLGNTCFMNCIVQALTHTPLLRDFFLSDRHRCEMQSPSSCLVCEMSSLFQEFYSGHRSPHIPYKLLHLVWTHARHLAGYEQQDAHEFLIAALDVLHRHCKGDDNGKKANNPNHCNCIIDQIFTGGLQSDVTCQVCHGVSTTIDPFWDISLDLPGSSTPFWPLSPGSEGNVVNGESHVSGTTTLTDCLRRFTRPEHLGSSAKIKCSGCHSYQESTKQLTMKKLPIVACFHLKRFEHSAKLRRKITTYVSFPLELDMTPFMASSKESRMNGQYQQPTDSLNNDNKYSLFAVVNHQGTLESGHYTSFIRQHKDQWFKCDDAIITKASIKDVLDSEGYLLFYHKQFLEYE
How it was run: as §1

USP24 = USP24 (UniProt Q9UPU5)
How it was run: as §1

USP25 = target: T3, USP25 (UniProt Q9UHP3)
T3 sequence (whole entry): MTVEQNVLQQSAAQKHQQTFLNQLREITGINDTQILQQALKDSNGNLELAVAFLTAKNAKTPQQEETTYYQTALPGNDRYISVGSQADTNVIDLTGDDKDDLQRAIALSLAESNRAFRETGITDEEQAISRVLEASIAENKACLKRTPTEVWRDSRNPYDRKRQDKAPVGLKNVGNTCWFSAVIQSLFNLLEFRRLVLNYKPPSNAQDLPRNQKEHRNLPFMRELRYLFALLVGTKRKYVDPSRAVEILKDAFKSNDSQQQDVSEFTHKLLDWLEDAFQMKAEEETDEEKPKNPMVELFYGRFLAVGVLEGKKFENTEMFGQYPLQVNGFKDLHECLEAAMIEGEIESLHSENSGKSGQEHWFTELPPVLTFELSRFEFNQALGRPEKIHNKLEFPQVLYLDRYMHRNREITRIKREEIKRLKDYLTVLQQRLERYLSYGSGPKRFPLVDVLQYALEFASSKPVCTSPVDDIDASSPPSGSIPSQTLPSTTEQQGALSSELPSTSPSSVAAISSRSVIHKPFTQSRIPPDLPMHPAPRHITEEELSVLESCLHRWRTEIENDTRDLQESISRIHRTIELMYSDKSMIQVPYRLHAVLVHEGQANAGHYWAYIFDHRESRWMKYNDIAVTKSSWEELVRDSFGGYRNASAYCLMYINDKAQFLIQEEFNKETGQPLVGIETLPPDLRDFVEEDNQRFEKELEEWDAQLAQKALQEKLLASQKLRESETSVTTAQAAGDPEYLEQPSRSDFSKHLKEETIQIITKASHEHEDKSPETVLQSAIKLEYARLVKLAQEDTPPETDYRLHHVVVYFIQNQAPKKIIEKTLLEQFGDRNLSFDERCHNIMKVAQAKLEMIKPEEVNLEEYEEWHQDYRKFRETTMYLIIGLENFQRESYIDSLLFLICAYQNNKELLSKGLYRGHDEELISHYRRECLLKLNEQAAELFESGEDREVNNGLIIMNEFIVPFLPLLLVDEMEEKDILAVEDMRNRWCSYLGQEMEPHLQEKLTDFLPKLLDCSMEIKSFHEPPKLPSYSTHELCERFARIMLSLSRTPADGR
How it was run: as §1

USP28 = target: T4, USP28 (UniProt Q96RU2)
T4 sequence (whole entry): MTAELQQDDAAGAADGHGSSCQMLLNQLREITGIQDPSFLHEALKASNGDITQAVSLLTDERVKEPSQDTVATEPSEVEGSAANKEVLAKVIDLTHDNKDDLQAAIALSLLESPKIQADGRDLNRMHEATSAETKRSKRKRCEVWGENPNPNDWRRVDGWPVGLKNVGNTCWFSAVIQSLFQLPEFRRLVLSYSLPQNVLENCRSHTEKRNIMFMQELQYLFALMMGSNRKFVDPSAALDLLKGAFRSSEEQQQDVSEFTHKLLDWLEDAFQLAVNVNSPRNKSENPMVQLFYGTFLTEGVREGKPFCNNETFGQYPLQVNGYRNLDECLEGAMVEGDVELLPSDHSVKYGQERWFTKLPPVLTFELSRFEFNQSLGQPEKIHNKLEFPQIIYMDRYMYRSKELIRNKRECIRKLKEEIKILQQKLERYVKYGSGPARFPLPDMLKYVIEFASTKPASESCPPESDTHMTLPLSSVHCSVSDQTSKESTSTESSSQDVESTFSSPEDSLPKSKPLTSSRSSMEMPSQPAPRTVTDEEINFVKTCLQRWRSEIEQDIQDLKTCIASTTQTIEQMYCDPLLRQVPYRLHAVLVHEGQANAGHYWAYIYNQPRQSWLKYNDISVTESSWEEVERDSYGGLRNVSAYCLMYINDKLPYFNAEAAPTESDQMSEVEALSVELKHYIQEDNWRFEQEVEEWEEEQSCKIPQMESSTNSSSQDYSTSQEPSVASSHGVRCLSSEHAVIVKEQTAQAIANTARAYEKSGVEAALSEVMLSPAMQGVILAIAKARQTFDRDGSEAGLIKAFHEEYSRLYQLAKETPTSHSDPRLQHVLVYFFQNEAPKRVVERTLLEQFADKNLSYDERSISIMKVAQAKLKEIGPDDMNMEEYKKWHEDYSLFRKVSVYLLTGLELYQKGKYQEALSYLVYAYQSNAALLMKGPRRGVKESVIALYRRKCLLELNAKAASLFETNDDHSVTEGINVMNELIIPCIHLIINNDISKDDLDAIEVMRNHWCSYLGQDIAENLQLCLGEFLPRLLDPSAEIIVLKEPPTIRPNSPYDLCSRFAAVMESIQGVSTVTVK
How it was run: as §1

Measured: log2 ratio of Biotin-Ahx-Ub-VS probe labelling

Chain of USP24 (Q9UPU5 whole entry): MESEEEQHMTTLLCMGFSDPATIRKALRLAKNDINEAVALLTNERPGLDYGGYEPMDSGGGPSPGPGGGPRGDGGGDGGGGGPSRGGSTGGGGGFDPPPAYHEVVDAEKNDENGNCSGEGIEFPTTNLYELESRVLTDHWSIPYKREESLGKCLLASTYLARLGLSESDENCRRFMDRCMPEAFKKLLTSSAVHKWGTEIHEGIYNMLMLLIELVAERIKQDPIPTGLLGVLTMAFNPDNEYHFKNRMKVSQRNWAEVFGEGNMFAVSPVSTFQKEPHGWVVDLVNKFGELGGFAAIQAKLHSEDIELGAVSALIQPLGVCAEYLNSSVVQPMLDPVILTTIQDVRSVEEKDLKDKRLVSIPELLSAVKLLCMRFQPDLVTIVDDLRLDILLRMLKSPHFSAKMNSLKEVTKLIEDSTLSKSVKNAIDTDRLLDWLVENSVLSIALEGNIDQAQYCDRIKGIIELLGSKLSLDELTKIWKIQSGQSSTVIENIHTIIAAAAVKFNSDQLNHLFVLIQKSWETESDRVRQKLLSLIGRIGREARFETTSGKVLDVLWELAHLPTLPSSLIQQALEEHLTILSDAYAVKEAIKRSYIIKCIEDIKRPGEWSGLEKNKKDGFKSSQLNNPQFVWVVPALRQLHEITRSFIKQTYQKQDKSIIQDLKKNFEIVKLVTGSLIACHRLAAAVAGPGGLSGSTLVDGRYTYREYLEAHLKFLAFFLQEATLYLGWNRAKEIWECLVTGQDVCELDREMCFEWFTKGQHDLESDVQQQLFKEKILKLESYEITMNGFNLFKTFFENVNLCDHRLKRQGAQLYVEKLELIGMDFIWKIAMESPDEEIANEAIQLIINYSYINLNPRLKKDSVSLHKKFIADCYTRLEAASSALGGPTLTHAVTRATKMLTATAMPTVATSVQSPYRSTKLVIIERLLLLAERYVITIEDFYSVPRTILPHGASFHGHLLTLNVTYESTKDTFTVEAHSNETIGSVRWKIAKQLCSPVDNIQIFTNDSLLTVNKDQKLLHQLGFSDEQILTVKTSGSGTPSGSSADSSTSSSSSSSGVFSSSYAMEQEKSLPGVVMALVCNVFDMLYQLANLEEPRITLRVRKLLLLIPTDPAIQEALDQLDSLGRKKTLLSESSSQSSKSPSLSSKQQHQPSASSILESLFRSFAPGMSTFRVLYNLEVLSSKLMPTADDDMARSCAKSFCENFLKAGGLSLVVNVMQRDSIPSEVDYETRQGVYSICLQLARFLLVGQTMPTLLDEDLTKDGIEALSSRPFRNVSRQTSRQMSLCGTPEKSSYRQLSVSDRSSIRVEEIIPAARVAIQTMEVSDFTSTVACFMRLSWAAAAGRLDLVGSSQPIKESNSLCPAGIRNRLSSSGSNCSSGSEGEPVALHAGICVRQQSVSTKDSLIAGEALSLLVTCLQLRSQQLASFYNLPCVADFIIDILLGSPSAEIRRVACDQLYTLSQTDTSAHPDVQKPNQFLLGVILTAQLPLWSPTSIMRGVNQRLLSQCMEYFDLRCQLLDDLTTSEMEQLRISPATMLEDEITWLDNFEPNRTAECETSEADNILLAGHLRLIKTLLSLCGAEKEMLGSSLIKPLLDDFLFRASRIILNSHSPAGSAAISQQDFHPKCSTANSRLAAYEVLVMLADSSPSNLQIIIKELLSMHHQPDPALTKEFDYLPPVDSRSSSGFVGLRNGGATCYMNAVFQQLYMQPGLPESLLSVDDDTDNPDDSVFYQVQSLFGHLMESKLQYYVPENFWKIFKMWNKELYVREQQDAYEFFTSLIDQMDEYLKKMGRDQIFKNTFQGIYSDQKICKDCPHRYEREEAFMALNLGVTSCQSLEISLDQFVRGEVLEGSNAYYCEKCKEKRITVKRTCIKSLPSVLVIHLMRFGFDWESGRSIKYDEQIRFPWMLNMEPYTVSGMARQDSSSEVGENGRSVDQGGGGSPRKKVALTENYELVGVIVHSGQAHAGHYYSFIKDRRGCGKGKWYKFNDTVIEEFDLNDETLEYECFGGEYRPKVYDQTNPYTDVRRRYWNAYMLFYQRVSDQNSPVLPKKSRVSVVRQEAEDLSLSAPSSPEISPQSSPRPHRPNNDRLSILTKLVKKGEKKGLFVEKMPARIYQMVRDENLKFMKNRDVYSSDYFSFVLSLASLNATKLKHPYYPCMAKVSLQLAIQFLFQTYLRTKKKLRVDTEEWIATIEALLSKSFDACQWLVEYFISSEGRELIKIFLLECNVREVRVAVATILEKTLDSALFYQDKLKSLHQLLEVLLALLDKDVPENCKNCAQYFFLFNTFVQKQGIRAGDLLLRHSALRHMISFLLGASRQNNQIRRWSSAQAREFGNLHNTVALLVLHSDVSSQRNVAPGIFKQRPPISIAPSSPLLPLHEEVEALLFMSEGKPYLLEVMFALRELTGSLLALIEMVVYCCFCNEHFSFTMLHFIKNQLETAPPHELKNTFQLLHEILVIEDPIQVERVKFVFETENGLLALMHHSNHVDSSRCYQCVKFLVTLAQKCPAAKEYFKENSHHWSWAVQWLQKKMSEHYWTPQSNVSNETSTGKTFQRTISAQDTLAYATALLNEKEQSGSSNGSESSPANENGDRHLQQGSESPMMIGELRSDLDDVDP

Cl.O=C(CCl)N1CCC(Cc2nccs2)C1 (stereo not given)
inactive: USP19 -0.32 | USP22 0.0323 | USP24 -0.414 | USP25 -0.365 | USP28 -0.389
